Screening data (PubChem)
A selection: hits, their analogues and other compounds. The true share with any hit is near 3.5%.
MITF inh: MITF inhibitors, primary screen, biochemical, AlphaScreen, human | inhibition, % at 2.6 µM | AlphaScreen MITF homodimerization, bead proximity signal | actives 0.91% (n = 650,000) | Microphthalmia-associated transcription factor (Homo sapiens), O75030 | AID 1259374, 2018; in the data active means inhibition above about 50%
FBW7 act: FBW7 E3 ligase activators, primary screen, biochemical, AlphaScreen, human; actives 0.13% (n = 650,000); AlphaScreen FBW7–phospho-cyclin E peptide binding, activator screen; AID 1259310, 2017; F-box/WD repeat-containing protein 7 (Homo sapiens), Q969H0; normalized activity (activation), % at 26.1 µM; in the data active means normalized activity above about 1.9%;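 further: purified mutant Fbw7 with reduced substrate affinity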
Target sequence (Q969H0 whole entry, looked up): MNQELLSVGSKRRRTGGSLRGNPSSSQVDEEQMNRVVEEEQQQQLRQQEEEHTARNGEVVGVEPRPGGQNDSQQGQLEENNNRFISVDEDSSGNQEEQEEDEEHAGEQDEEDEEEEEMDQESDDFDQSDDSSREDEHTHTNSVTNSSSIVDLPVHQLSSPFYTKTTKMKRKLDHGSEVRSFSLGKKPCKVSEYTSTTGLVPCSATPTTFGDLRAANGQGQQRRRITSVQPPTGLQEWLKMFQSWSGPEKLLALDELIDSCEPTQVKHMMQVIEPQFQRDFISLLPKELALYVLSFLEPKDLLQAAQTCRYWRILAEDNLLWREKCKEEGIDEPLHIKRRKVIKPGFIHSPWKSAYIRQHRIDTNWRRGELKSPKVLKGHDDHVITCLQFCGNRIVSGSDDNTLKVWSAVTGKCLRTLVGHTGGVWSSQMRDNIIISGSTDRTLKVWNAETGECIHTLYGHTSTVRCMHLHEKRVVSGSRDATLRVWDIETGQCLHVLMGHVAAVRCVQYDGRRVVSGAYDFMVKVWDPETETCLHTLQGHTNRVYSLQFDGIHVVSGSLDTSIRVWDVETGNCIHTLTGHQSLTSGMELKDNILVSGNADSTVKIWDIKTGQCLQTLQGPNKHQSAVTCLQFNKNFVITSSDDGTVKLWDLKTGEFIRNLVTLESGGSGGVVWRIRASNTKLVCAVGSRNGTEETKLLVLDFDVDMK
TEAD-YAP inh: TEAD-YAP interaction inhibition, primary screen, TEAD-YAP interaction inhibitor project, luminescence, HEK-TIYL cells; TEAD-Gal4/YAP UAS-luciferase luminescence; actives 1.4% (n = 640,000); inhibition, % at 9.12 µM; in the data active means inhibition above about 32%
GPR151 ag: activators of human GPR151, primary screen, cell-based, PathHunter beta-arrestin, luminescence; PathHunter beta-arrestin GPR151 cells; activation, % at 11.2 µM; actives 1% (n = 650,000); AID 1508602, 2020; in the data active means activation above about 4.9%
Large screens that a line does not name were inactive.

COc1ccc(COC(=O)C2=C(C)NC(=O)NC2c2ccc(C)cc2)cc1 (centres undefined)	none
Cc1ccc(C)c(N/C=C2/CCCCC2=O)c1	none
O=C1C(NC2CCCC2)=C(N2CCCCC2)C(=O)c2ccccc21	TEAD-YAP inh 86
O=C(O)c1cc(=O)c(O)c2c(O)c(O)c(O)cc2c1	MITF inh 89
Cc1ccc2nc(-c3ccc(NC(=O)c4ccc(I)cc4)cc3)oc2c1	none
COc1ccc(CCNc2cc(Nc3cnccn3)nc(N)n2)cc1	TEAD-YAP inh 35
CCOC(=O)c1[nH]c2c(c1C)C(=O)CC(c1cccs1)C2 (centres undefined)	TEAD-YAP inh 52.4
COc1ccc2ccccc2c1CN1CCN(C)C(CCO)C1 (centres undefined)	none
CCOc1ccc(Cl)cc1CSc1nnc(CC)n1N	none
CC[C@]1(O)C[C@H]2CN(CCc3c([nH]c4ccccc34)[C@H](C)[C@H]2c2cc3c(cc2OC)N(C)[C@H]2[C@@](O)(C(=O)OC)[C@H](C)[C@]4(CC)C=CCN5CC[C@]32[C@@H]54)C1	TEAD-YAP inh 65
Cc1ccccc1C(=O)/C(C#N)=N/Nc1c(C)n(C)n(-c2ccccc2)c1=O	MITF inh 70
COc1ccc(-c2c(C)oc3cc(OS(C)(=O)=O)ccc3c2=O)cc1OC	TEAD-YAP inh 34.2
O=C(CC1(O)C(=O)N(Cc2ccccc2)c2ccccc21)c1ccccc1 (centres undefined)	none
COc1cc(/C=C2/C(=O)N(C)C(=S)N2C)cc(OC)c1OC	none
CCOc1ccc(C2Nc3ccccc3C(=O)N2c2ccc3ccccc3c2)cc1 (centres undefined)	TEAD-YAP inh 73.6
NC(=O)c1cc2ccc(O)cc2oc1=Nc1ccc(-c2ccccc2)cc1	none
CCOC(=O)CSc1nnc(-c2cn(C)nc2OC)n1CC	none
O=C(O)c1cccc(-c2cnn3c(N4CCC[C@H]4CO)ccnc23)c1	TEAD-YAP inh 100.8
CCCCOC(=O)c1ccc(NC2=C(c3ccc(OC)cc3)C(=O)c3ccccc32)cc1	none
O=C(O)c1cc([N+](=O)[O-])ccc1C(=O)Nc1cccc(O)c1	none
CC(=O)c1cccc(-c2nc(Nc3ccccc3)c3[nH]cnc3n2)c1	none
Nc1cccc(-c2nc(NCCc3ccc(O)cc3)c3ncn(-c4ccsc4)c3n2)c1	TEAD-YAP inh 56
COc1cccc(NC(=O)CN(C)S(=O)(=O)c2ccc(F)cc2)c1	none
O=C(NCc1cccnc1)/C(=C/c1ccc(-c2ccc(Cl)cc2)o1)S(=O)(=O)c1ccccc1	TEAD-YAP inh 56.2
CCCC(=O)N(CC)c1ccccc1C	none
Cc1ccc(C(=O)Nc2ccc3c(c2)OCCO3)cc1	none
CCC1=[N+](CC(=O)c2ccccc2)CCn2cccc21	FBW7 act 2.5
COc1cc(N2CCOCC2)ccc1/C=C1\C(=O)NC(=O)N(Cc2ccco2)C1=O	MITF inh 65.6
COc1ccc(CCNC(=O)C(=O)NCc2ccco2)cc1	TEAD-YAP inh 34
Cc1ccccc1Cn1cnc2sc3c(c2c1=O)CCCC3	TEAD-YAP inh 51
O=C1NC(=S)NC(=O)C1=Cc1ccc(OC(=O)c2ccc(Br)cc2)cc1	none
CCOC(=O)c1c(NC(=O)c2ccc(S(=O)(=O)N(C)c3ccccc3)cc2)sc2c1CCC2	none
COc1ccc(C(=O)Nn2c(SCC(=O)NC3CCCCC3)nc3ccccc3c2=O)cc1	TEAD-YAP inh 81
COc1ccccc1NC(=O)Cn1cnc2sc(C(=O)Nc3ccc(C(F)(F)F)cc3)c(C)c2c1=O	FBW7 act 2.2
OCc1ccc(-c2cnc3ccc(NCc4ccc5c(c4)OCO5)nn23)cc1	TEAD-YAP inh 58
O=C(O)c1ccc(NC(=O)c2ccc(Oc3ccccc3)cc2)cc1	TEAD-YAP inh 39.1
Cc1nc2sccn2c1C(=O)N1CCN(c2cccc(C(F)(F)F)c2)CC1	TEAD-YAP inh 58
O=C(Nc1ccc(N2CCOCC2)cc1)c1csc(Nc2ccncn2)n1	none
O=C(Nc1ccc(Oc2cccnc2)cc1)C1CCN(Cc2cc(Cl)ccc2O)CC1	TEAD-YAP inh 44.3
Cc1ccc(OCC(=O)Nc2cccc([N+](=O)[O-])c2)c(Br)c1	none
CC(=O)c1c(C)oc2ccc(NS(=O)(=O)c3cccc([N+](=O)[O-])c3)cc12	none
Nc1nc[nH]c(=O)c1N=Cc1ccccc1[N+](=O)[O-]	none
O=C1N=C(N2CCCC2)S/C1=C/c1ccc(O)cc1	none
Cn1c(-c2cccc([N+](=O)[O-])c2)n[nH]c1=S	none
CCOc1ccc(-c2cc(C(=O)N/N=C/c3ccccn3)[nH]n2)cc1	TEAD-YAP inh 34
CCOC(=O)CN(Cc1ccc(Cl)cc1)S(=O)(=O)c1ccc(C(C)C)cc1	none
Cc1cc(/C=c2\sc3nc4ccccc4n3c2=O)c(C)n1C1CCCC1	TEAD-YAP inh 70
Cc1c(C(=O)OCCOC(C)C)[nH]c2c1C(=O)CC(c1cccs1)C2 (centres undefined)	TEAD-YAP inh 50.5
Cc1cccc(N(C)S(=O)(=O)c2ccc3c(c2)oc(=O)n3C)c1	TEAD-YAP inh 46
CC(C)=CCN1CCN(Cc2cccc(C)n2)CC1CCO (centres undefined)	none
O=C(NCCCCCCNC(=O)Nc1cccnc1)Nc1cccnc1	TEAD-YAP inh 57.1
O=[N+]([O-])c1cccc(N/N=C/c2ccc([N+](=O)[O-])s2)c1	TEAD-YAP inh 39
CCCCOc1ccc(C(=O)N/C(=C/c2cccc([N+](=O)[O-])c2)C(N)=O)cc1	none
CCN(CC)C(=O)COc1ccc2ccccc2c1Br	none
O=C1CCCN1c1ccc(S(=O)(=O)Oc2ccc(Cl)cc2Cl)cc1	TEAD-YAP inh 61
Clc1ccc(OCc2cn3ccccc3n2)cc1	none
CCc1ccc2nc3sc(C(=O)NCc4ccco4)c(N)c3cc2c1	TEAD-YAP inh 53
COc1ccc(CCNc2nc(Nc3ccc(N4CCOCC4)cc3)nc3c2ncn3-c2ccsc2)cc1	TEAD-YAP inh 62
Brc1cccc(CN2CCC(N3CCCCC3)CC2)c1	none
CC1(C)C(=O)Nc2ccccc2N1C(=O)CN1C(=O)c2ccccc2C1=O	none
O=C(Nc1ccc2nc(-c3ccco3)c(-c3ccco3)nc2c1)N1CCCC1	MITF inh 94
N=C1C(c2nc3ccccc3s2)=C(O)CN1/N=C/c1ccc(O)c(O)c1O	MITF inh 56
COc1ccccc1-n1c(SCC(=O)Nc2ccccc2F)nnc1-c1cccnc1	TEAD-YAP inh 58
O=C(Nc1ccccc1F)c1cc(F)ccc1[N+](=O)[O-]	TEAD-YAP inh 56
COc1cc(C2NCCc3c2[nH]c2ccccc32)ccc1O (centres undefined)	none
COc1cc(C2C(C#N)=C(N)N(c3ccc(C)cc3)C3=C2C(=O)CC(C)(C)C3)cc(OC)c1OC (centres undefined)	TEAD-YAP inh 54.1
NC(=O)CCC(NC(N)=O)C(=O)O (centres undefined)	none
COC(CNC(=O)CCCCCn1c(=S)[nH]c2ccccc2c1=O)OC	none
COc1ccc(C(=O)n2c(=S)nc3cccc(C)n32)cc1	none
CCOc1cc(C2Oc3nc(SC)nnc3-c3ccccc3N2C(=O)CC)c(Br)cc1OC (centres undefined)	none
